# How the values were obtained:
# Settings in all cases: Compound Concentration (nM):1000
# EPHB2 = system: EPHB2
# EPHB3 = system: EPHB3
# EPHB4 = system: EPHB4
# EPHB6 = system: EPHB6
# ERBB2 = system: ERBB2
# ERBB3 = system: ERBB3
# ERBB4 = system: ERBB4
# ERK1 = system: T1, ERK1
# T1 construct: gene MAPK3
# ERK2 = system: T2, ERK2
# T2 construct: gene MAPK1
# ERK3 = system: T3, ERK3
# T3 construct: gene MAPK6
# ERK4 = system: T4, ERK4
# T4 construct: gene MAPK4
# ERK5 = system: T5, ERK5
# T5 construct: gene MAPK7
# ERK8 = system: T6, ERK8
# T6 construct: gene MAPK15
# ERN1 = system: ERN1
# FAK = system: T7, FAK
# T7 construct: gene PTK2
# FER = system: FER
# FES = system: FES
# FGFR1 = system: FGFR1
# FGFR2 = system: FGFR2
# FGFR3(G697C) = system: FGFR3(G697C)
# 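Further: KINOMEscan scanMAX binding as percent activity remaining versus control; lower means stronger binding.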
Compound,Percent Control (EPHB2) [%],Percent Control (EPHB3) [%],Percent Control (EPHB4) [%],Percent Control (EPHB6) [%],Percent Control (ERBB2) [%],Percent Control (ERBB3) [%],Percent Control (ERBB4) [%],Percent Control (ERK1) [%],Percent Control (ERK2) [%],Percent Control (ERK3) [%],Percent Control (ERK4) [%],Percent Control (ERK5) [%],Percent Control (ERK8) [%],Percent Control (ERN1) [%],Percent Control (FAK) [%],Percent Control (FER) [%],Percent Control (FES) [%],Percent Control (FGFR1) [%],Percent Control (FGFR2) [%],Percent Control (FGFR3(G697C)) [%]
CN(C)CCNC(=O)Nc1ccc(N(C)c2ccnc(Nc3ccc(CS(C)(=O)=O)cc3)n2)cc1.Cl [GW830900A],100,100,100,28,100,93,81,100,85,94,93,100,78,72,49,100,100,100,94,100
NS(=O)(=O)c1ccc(N/N=C2\C(=O)Nc3ccc(-c4cnco4)cc32)cc1 [GW276655],100,86,84,58,91,76,66,75,77,87,100,98,23,89,68,91,86,85,100,78
CN1CCN(C(=O)c2ccc(NC(=O)Nc3ccc(N(C)c4ccnc(Nc5ccc(CS(C)(=O)=O)cc5)n4)cc3)cc2)CC1.Cl [GW830263A],76,100,85,4.3,100,85,77,100,100,100,100,100,25,25,36,46,67,100,99,100
Cl.c1ccc(Cc2nc3ccc(Nc4ncnc5ccccc45)cc3[nH]2)cc1 [GR269666A],100,100,100,81,0,20,1.8,100,100,100,100,100,92,93,100,88,100,100,100,100
C/C(Nc1ccc(S(N)(=O)=O)cc1)=C1/C(=O)Nc2ccccc21 [GW335962X],100,89,86,93,100,74,100,91,100,93,100,100,100,88,93,88,84,86,93,100
Cl.O=C(Nc1ccc(Oc2ccc3[nH]c(NC(=O)c4ccccc4)nc3c2)cc1)Nc1cc(C(F)(F)F)ccc1F [GW709042A],76,90,84,28,92,70,100,100,100,84,91,94,64,100,100,77,94,76,68,100
CCc1ccc(Oc2nccc(-c3c(-c4ccc(F)cc4)ncn3C3CCNCC3)n2)cc1 [SB-242719],95,94,98,76,20,78,99,92,100,100,100,100,100,75,100,67,97,100,100,91
O=C1Nc2ccc(C(=O)c3ccco3)cc2C1=Cc1cc(Cl)c(O)c(Cl)c1 [GW406108X],100,89,98,63,83,87,100,100,94,94,100,100,100,66,100,100,99,100,75,100
COc1ccc2[nH]c3c4[nH]c5ccc(OC)cc5c4c4c(c3c2c1)C(=O)NC4=O [GW296115X],84,85,84,7.3,100,85,59,85,76,84,74,69,58,93,85,58,86,100,88,100
COc1ccc(COc2ccc(Cc3cnc(N)nc3N)cc2OC)cc1 [GW632580X],81,73,92,100,94,85,100,95,92,87,100,100,100,88,100,81,82,67,99,89
CCS(=O)(=O)c1ccc(OC)c(Nc2ncc(-c3cccc(OC)c3)o2)c1 [GW580509X],100,100,100,3.3,77,54,100,100,100,100,100,100,100,76,100,100,100,39,58,31
C[C@@H](Oc1cc(-n2cnc3ccc(OC4CCN(C)CC4)cc32)sc1C(N)=O)c1ccccc1Cl [GSK579289A],77,95,100,75,79,85,90,59,100,97,98,96,100,55,50,100,85,67,89,61
COc1cc(/C=N/Nc2ncnc3[nH]ncc23)ccc1O [GW578748X],100,100,100,1.6,57,64,100,100,100,57,72,100,93,53,100,100,100,81,100,88
CC1=C(C(=O)Nc2ccc3[nH]ncc3c2)C(c2ccc(Cl)c(Cl)c2)CC(=O)N1 (stereo not shown) [GSK299115A],100,98,94,99,92,100,36,72,76,77,100,100,90,80,100,97,96,90,73,94
COc1cc(N2CCN(C(C)C)CC2)ccc1Nc1nc(Nc2ccc(F)cc2C(=O)NC[C@@H](O)CO)c2cc[nH]c2n1 [GSK1392956A],100,69,81,93,85,50,73,100,99,66,100,99,100,43,4.5,43,58,100,97,98
O=C(Nc1n[nH]c2nc(-c3ccc(O)cc3)c(Br)cc12)C1CC1 [SB-725317],100,100,100,57,80,32,100,100,100,100,100,2.4,27,93,100,100,100,100,100,100
NS(=O)(=O)c1ccc(Nc2ncc(-c3ccccc3)o2)cc1 [GW572399X],100,94,100,35,70,74,100,100,100,100,100,100,28,100,100,100,100,100,100,100
Cl.O=C(O[C@H]1CN[C@H](C#Cc2cc3ncnc(Nc4ccc5c(cnn5Cc5ccccc5)c4)c3s2)C1)N1CCOCC1 [GSK200398A],100,100,96,100,0,10,0,100,100,100,99,89,90,88,96,94,95,100,100,86
COc1cc2ncnc(Nc3ccc4c(cnn4Cc4ccccc4)c3)c2cc1OC.Cl [GW282449A],100,100,100,12,0,0,0,100,100,100,100,100,100,96,100,100,100,100,100,100
CC(C)COC(=O)c1ccc2c(c1)/C(=C/Nc1ccc(S(N)(=O)=O)cc1)C(=O)N2 [GW416981X],100,100,100,100,26,81,50,100,100,100,100,100,1.8,100,100,100,100,100,100,100
